{"source": "the supplement of paper PMC8728848", "binders": {"B1": {"name": "EfCBM33A (Enterococcus faecalis), Q838S1 (protein)", "chain": "MKKSLLTIVLAFSFVLGGAALAPTVSEAHGYVASPGSRAFFGSSAGGNLNTNVGRAQWEPQSIEAPKNTFITGKLASAGVSGFEPLDEQTATRWHKTNITTGPLDITWNLTAQHRTASWDYYITKNGWNPNQPLDIKNFDKIASIDGKQEVPNKVVKQTINIPTDRKGYHVIYAVWGIGDTVNAFYQAIDVNIQ"}}, "experiment_in_all_cases": "glycan array binding signal (z-score within array); higher = stronger binding", "details_in_all_cases": "glycan notation: IUPAC condensed, linker removed", "key": {"[1]": {"biological_target": "GlcNAc(b1-3)[GlcNAc(b1-6)]GalNAc", "how_it_was_run": "(§1)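 Negative Z-scores can be read as non-binding. The Z-score is calculated within each array and then averaged across arrays of one protein sequence at different concentrations or buffers and across linkers. Arrays, 3228 in all, were curated from the Consortium for Functional Glycomics database and kept only where the protein sequence was available.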"}, "[2]": {"biological_target": "GlcNAc(b1-4)GlcNAc(b1-4)GlcNAc(b1-4)GlcNAc(b1-4)GlcNAc(b1-4)GlcNAc", "how_it_was_run": "as §1"}, "Kdn(a2-6)Gal(b1-4)GlcNAc": {"biological_target": "Kdn(a2-6)Gal(b1-4)GlcNAc", "how_it_was_run": "as §1"}, "[3]": {"biological_target": "Man(a1-2)Man(a1-2)Man(a1-3)Man", "how_it_was_run": "as §1"}, "[4]": {"biological_target": "Man(a1-2)Man(a1-3)[Man(a1-2)Man(a1-6)]Man", "how_it_was_run": "as §1"}, "[5]": {"biological_target": "Man(a1-3)[Man(a1-6)]Man(a1-6)[Man(a1-3)]Man(b1-4)GlcNAc(b1-4)GlcNAc", "how_it_was_run": "as §1"}, "MurNAc(b1-4)GlcNAc": {"biological_target": "MurNAc(b1-4)GlcNAc", "how_it_was_run": "as §1"}, "[6]": {"biological_target": "Neu5Ac(a2-3)Gal(b1-4)GlcNAc(b1-2)Man(a1-3)[GlcNAc(b1-4)][Neu5Ac(a2-3)Gal(b1-4)GlcNAc(b1-2)Man(a1-6)]Man(b1-4)GlcNAc(b1-4)GlcNAc", "how_it_was_run": "as §1"}, "[7]": {"biological_target": "Neu5Ac(a2-3)Gal(b1-4)GlcNAc(b1-3)Gal(b1-4)GlcNAc", "how_it_was_run": "as §1"}, "[8]": {"biological_target": "Neu5Ac(a2-3)Gal(b1-4)GlcNAc(b1-3)Gal(b1-4)GlcNAc(b1-3)[Neu5Ac(a2-3)Gal(b1-4)GlcNAc(b1-3)Gal(b1-4)GlcNAc(b1-6)]GalNAc", "how_it_was_run": "as §1"}, "[9]": {"biological_target": "Neu5Ac(a2-3)Gal(b1-4)GlcNAc(b1-3)[Neu5Ac(a2-3)Gal(b1-4)GlcNAc(b1-6)]GalNAc", "how_it_was_run": "as §1"}, "[10]": {"biological_target": "Neu5Ac(a2-3)Gal(b1-4)[Fuc(a1-3)]GlcNAc(b1-3)GalNAc", "how_it_was_run": "as §1"}, "[11]": {"biological_target": "Neu5Ac(a2-6)Gal(b1-4)GlcNAc(b1-2)Man(a1-3)Man(b1-4)GlcNAc(b1-4)GlcNAc", "how_it_was_run": "as §1"}, "[12]": {"biological_target": "Neu5Ac(a2-6)Gal(b1-4)GlcNAc(b1-2)Man(a1-3)[Gal(b1-4)GlcNAc(b1-2)Man(a1-6)]Man(b1-4)GlcNAc(b1-4)GlcNAc", "how_it_was_run": "as §1"}, "[13]": {"biological_target": "Neu5Ac(a2-6)Gal(b1-4)GlcNAc(b1-2)[Neu5Ac(a2-6)Gal(b1-4)GlcNAc(b1-4)]Man(a1-3)[GlcNAc(b1-4)][Neu5Ac(a2-6)Gal(b1-4)GlcNAc(b1-2)[Neu5Ac(a2-6)Gal(b1-4)GlcNAc(b1-6)]Man(a1-6)]Man(b1-4)GlcNAc(b1-4)GlcNAc", "how_it_was_run": "as §1"}, "[14]": {"biological_target": "Neu5Ac(a2-6)Gal(b1-4)GlcNAc(b1-2)[Neu5Ac(a2-6)Gal(b1-4)GlcNAc(b1-6)]Man(a1-6)[Neu5Ac(a2-6)Gal(b1-4)GlcNAc(b1-2)Man(a1-3)][GlcNAc(b1-4)]Man(b1-4)GlcNAc(b1-4)GlcNAc", "how_it_was_run": "as §1"}, "[15]": {"biological_target": "Neu5Ac(a2-6)Gal(b1-4)GlcNAc(b1-3)Gal(b1-4)GlcNAc", "how_it_was_run": "as §1"}, "[16]": {"biological_target": "Neu5Ac(a2-6)Gal(b1-4)GlcNAc(b1-3)Gal(b1-4)GlcNAc(b1-3)[Neu5Ac(a2-6)Gal(b1-4)GlcNAc(b1-3)Gal(b1-4)GlcNAc(b1-6)]GalNAc", "how_it_was_run": "as §1"}, "[17]": {"biological_target": "Neu5Ac(a2-6)Gal(b1-4)GlcNAc(b1-6)[Gal(b1-3)GlcNAc(b1-3)]Gal(b1-4)Glc", "how_it_was_run": "as §1"}, "[18]": {"biological_target": "Neu5Ac(a2-8)Neu5Ac(a2-8)Neu5Ac", "how_it_was_run": "as §1"}, "[19]": {"biological_target": "Neu5Gc(a2-8)Neu5Gc(a2-6)Gal(b1-4)GlcNAc", "how_it_was_run": "as §1"}}, "note": "This excerpt belongs to a sample that is enriched for the strongest signals."}
{"binder": "B1", "values": [{"measurement": "glycan array binding signal (z-score)", "setting": "[1]", "value": -0.941}, {"measurement": "glycan array binding signal (z-score)", "setting": "[2]", "value": 0.083}, {"measurement": "glycan array binding signal (z-score)", "setting": "Kdn(a2-6)Gal(b1-4)GlcNAc", "value": 0.328}, {"measurement": "glycan array binding signal (z-score)", "setting": "[3]", "value": -0.162}, {"measurement": "glycan array binding signal (z-score)", "setting": "[4]", "value": 0.783}, {"measurement": "glycan array binding signal (z-score)", "setting": "[5]", "value": 0.455}, {"measurement": "glycan array binding signal (z-score)", "setting": "MurNAc(b1-4)GlcNAc", "value": 0.631}, {"measurement": "glycan array binding signal (z-score)", "setting": "[6]", "value": 0.122}, {"measurement": "glycan array binding signal (z-score)", "setting": "[7]", "value": -0.177}, {"measurement": "glycan array binding signal (z-score)", "setting": "[8]", "value": 7.32}, {"measurement": "glycan array binding signal (z-score)", "setting": "[9]", "value": 3.14}, {"measurement": "glycan array binding signal (z-score)", "setting": "[10]", "value": 2.79}, {"measurement": "glycan array binding signal (z-score)", "setting": "[11]", "value": 2.04}, {"measurement": "glycan array binding signal (z-score)", "setting": "[12]", "value": 0.519}, {"measurement": "glycan array binding signal (z-score)", "setting": "[13]", "value": 2.16}, {"measurement": "glycan array binding signal (z-score)", "setting": "[14]", "value": 0.103}, {"measurement": "glycan array binding signal (z-score)", "setting": "[15]", "value": 2.76}, {"measurement": "glycan array binding signal (z-score)", "setting": "[16]", "value": 0.687}, {"measurement": "glycan array binding signal (z-score)", "setting": "[17]", "value": -0.451}, {"measurement": "glycan array binding signal (z-score)", "setting": "[18]", "value": 0.016}, {"measurement": "glycan array binding signal (z-score)", "setting": "[19]", "value": -0.736}]}
